BJeLR viability – BJeLR cell viability loss; 300,000 compounds, 0.17% hits; BJeLR (HRASV12) viability, CellTiter-Glo ATP luminescence, 48 h; inhibition, % (no concentration beside the values); in the data active = inhibition above about 50%
SSB-PriA inh – inhibitors of Klebsiella pneumoniae PriA binding to SSB C-terminal tail | AID 1272365 | AlphaScreen SSBct-PriA binding, biotinylated peptide | 430,000 compounds, 0.6% hits | inhibition, % at 33 µM; in the data active = inhibition mostly above about 37%, no sharp cut-off; inactive = mostly below about 20%;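 also: plate controls were negative control peptide for no effect and reference peptide for full effect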
SARS 3CLpro inh – SARS-CoV 3CLpro protease inhibition | inhibition, % at 6 µM | 290,000 compounds, 0.14% hits | recombinant SARS-CoV 3CLpro, quenched FRET peptide cleavage; in the data active = inhibition above about 12%
* marks the source's active call; other numbers are inactive results; · = no result given; ! = not active in a repeat. This is a sample that favours compounds with a hit; in the whole collection about 0.78% have one here.

SMILES | BJeLR viability | SSB-PriA inh | SARS 3CLpro inh
COc1ccc2cc(Br)ccc2c1CC(=O)NCc1ccc2c(c1)OCO2 | · | -6 | ·
COc1ccc(Nc2cccc3ccccc23)cc1 | 0 | 50* | ·
O=C(Nc1ccc(Cl)cc1)N(CCCN1CCOCC1)Cc1cccs1 | 7 | -16 | 3
O=C(NCCC1=CCCCC1)c1nnc(-c2ccccc2)o1 | · | -19 | ·
COc1cccc(/C=C2\SC(=S)N(CCCC(=O)Nc3cc(C)on3)C2=O)c1 | 100* | -2 | 3
COc1ccccc1-c1csc(/C(C#N)=C2\C=CC=CN2C)n1 | · | 70* | ·
O=C(CN1C(=O)NC2(CCOc3ccccc32)C1=O)Nc1nc(-c2ccccn2)cs1 (stereo unspecified) | · | 111* | ·
Cc1cc(C(=O)Nc2nc(-c3cc4ccccc4o3)cs2)n(C)n1 | · | -3 | ·
NS(=O)(=O)c1ccc(CNC(=O)c2c[nH]c(=O)n(Cc3cccs3)c2=O)cc1 | · | -2 | ·
O=C(Nc1nc(-c2ccccn2)cs1)c1ccc2ncsc2c1 | · | 19 | ·
NC(=O)NC(=O)CC1SC(=NN=C2CSC(=O)N2)NC1=O (stereo unspecified) | · | 74* | ·
COc1ccc([C@H](CNC(=O)c2ccc3c(c2)OCO3)N2CCN(C)CC2)cc1 | · | -2 | ·
O=C(CSc1ccc(-c2ccccn2)nn1)Nc1ccccc1F | · | 84* | ·
COc1ccc(-c2cc(=O)n(-c3nc4ccccc4[nH]3)[nH]2)cc1 | 4 | 40* | 0
O=C(Cn1ccc2ccccc21)Nc1cc(N2CCCC2)ncn1 | · | -4 | ·
COc1ccc(CCNc2ccc(C(=O)N3CCN(C(C)=O)CC3)cc2S(=O)(=O)Nc2cccc(C(F)(F)F)c2)cc1OC | · | -11 | ·
O=C(NN1C(=O)CSC1=S)c1ccc(Cl)cc1Cl | · | 7 | ·
O=C(CSc1ccc(-c2ccc(Br)cc2)nn1)NCc1ccco1 | · | -7 | ·
Nc1nc(Cl)nc(N(c2ccccc2)c2ccccc2)n1 | 2 | -12 | -2
Cc1[nH]c2ccccc2c1C=NNc1nc2ccccc2[nH]1 | · | 41* | ·
O=C1C(=C(I)I)c2ccccc2-c2ccccc21 | · | 81* | ·
CCOc1cc(-c2ccc(N)c(OCC)c2)ccc1N | -5 | 70* | -1
O=[N+]([O-])c1ccc(Sc2cccc3cccnc23)c2cccnc12 | 8 | 28 | 0
COc1ccc(NC=C2CCc3ccccc3C2=O)cc1 | · | -43 | ·
CCOc1ccc(-c2ccc(=O)n(CCNC(=O)Cc3cccs3)n2)cc1 | · | -1 | ·
SMILES | BJeLR viability | SSB-PriA inh | SARS 3CLpro inh
CN(Cc1ccco1)S(=O)(=O)c1ccc(C(=O)Nc2nc(-c3cccs3)cs2)cc1 | · | 11 | ·
O=C(O)c1ncc(Cl)cn1 | · | -18 | ·
CC(C)(C)NC(=O)CSc1cccc2cccnc12 | · | 41 | ·
COc1ccc2nc(NC(=O)c3ccccc3C(=O)O)sc2c1 | -7 | -5 | -3
Cc1ccccc1[N+](=O)[O-] | · | -2 | ·
CCCCCc1cc(=O)oc2c(C(CCN(CC)CC)c3ccc(N(C)C)cc3)c(OC)cc(OC)c12 (stereo unspecified) | -6 | 67* | ·
CCc1ccc(S(=O)(=O)N2CCN(c3ccc4nncn4n3)CC2)cc1 | · | 6 | ·
N#Cc1cccc(C(=O)N2CCCC[C@H](c3ccc(F)cc3)C2)c1 | · | -4 | ·
CC(=O)N=c1scc(-c2ccccc2)n1-c1cccc(O)c1 | 1 | -6 | 7
Cc1occc1C(=O)Nc1nc(-c2ccccn2)cs1 | · | 112* | ·
CC1CCN(c2cc(N3CCOCC3)c(F)cc2[N+](=O)[O-])CC1 | 4 | 58* | 2
COCCNC(=O)NCCc1csc(-n2cccn2)n1 | · | -15 | ·
Cc1cc(C(=O)Nc2ccc(-n3nnn(CC(=O)NC4CC4)c3=O)cc2)c(C)o1 | · | 2 | ·
COc1ccc(N=Nc2cc(C)ccc2O)cc1 | 1 | 77* | 2
O=C(Nc1cnn(CC2CCOCC2)c1)c1ccc(Cl)s1 | · | -23 | ·
COc1ccc(-c2cc3nc4n(c(=O)c3s2)CCC4)cc1 | 25 | -7 | -5
Cc1ccc(-c2cc3c(SCC(=O)N4CCOCC4)nccn3n2)cc1C | · | -19 | ·
O=C(Nc1ccccc1-c1ccc(=O)[nH]n1)C1CCN(c2cc(-n3cccn3)ncn2)CC1 | · | 5 | ·
CCN(CC)c1ccc(SS(=O)(=O)O)cc1 | -14 | 43* | 2
CCc1nnc(NC(=O)c2cccnc2SC)s1 | 1 | -4 | 3
O=[N+]([O-])c1nn(-c2ccc3c(c2)OCCO3)n(O)c1=NC1CCCCCC1 | 3 | 55* | 2
O=C(NCCn1ncc2c(=O)n(Cc3ccccc3F)cnc21)c1cc2ccccc2o1 | · | 10 | ·
O=C(NC[C@@H](c1cccs1)N1CCc2ccccc2C1)c1ccccc1F | · | -8 | ·
COc1ccc(-c2cnc(SCC(=O)Nc3nc(C)cs3)n2Cc2ccco2)cc1 | · | 30* | ·
C/C(=N\Nc1nc2ccccc2[nH]1)c1ccccn1 | 74* | · | 0
SMILES | BJeLR viability | SSB-PriA inh | SARS 3CLpro inh
COc1ccc(N=Nc2ccc3ccccc3c2)c(O)c1 | 5 | 34 | 2
CCCN1C(SCC(=O)NCc2cccc(OC)c2OC)=NS(=O)(=O)c2ccccc21 | · | -8 | ·
COc1ccc(-c2nc(C#N)c(N3CCCCCC3)o2)cc1 | -3 | 8 | 1
CCOC(=O)c1ccccc1NC=C1CCCCC1=O | · | -8 | ·
O=C(Cn1cnc2ccccc21)Nc1nc2c(s1)C(=O)NCCC2 | · | -11 | ·
CC(C)(C)c1ccc(C(=O)N2CCNCC2)cc1 | 4 | 0 | -5
COc1ccc(OC)c(NC(=O)CSc2nnc(Cc3cccn3C)n2Cc2ccccc2)c1 | · | 39* | ·
Cc1cccnc1Nc1nc(-c2ccccc2)cs1 | 11 | -5 | -2
O=C(CN1CCC(c2nnc(-c3ccc(F)cc3)o2)CC1)N1CCOCC1 | · | -17 | ·
Cc1ccc(-c2nc(C#N)c(N3CCCCC3)o2)cc1 | -3 | 87*! | -3
COC(=O)C[C@](O)(CCCC(C)(C)O)C(=O)O[C@@H]1C(OC)=C[C@]23CCCN2CCc2cc4c(cc2[C@H]13)OCO4 | 92* | · | ·
Cn1nc(CN(Cc2ccco2)C(=O)Nc2ccccc2Cl)cc1C1CC1 | · | -6 | ·
CS(=O)(=O)Nc1cnc(N2CCCC2)nc1 | · | -13 | ·
Cc1ccc(C(=O)c2cc([N+](=O)[O-])ccc2N2CCCCC2)c(C)c1 | 55* | 16 | 2
Cc1c(Cl)cccc1S(=O)(=O)NCC#CCOc1ccccc1C(N)=O | · | -4 | ·
Cc1nnc(NN=Cc2cc([N+](=O)[O-])c(N3CCC(C)CC3)cc2N2CCC(C)CC2)n1N | · | 42* | ·
c1ccc2nc(-c3nc4ccccc4o3)ccc2c1 | 53* | -14 | -2
c1ccc(Nc2ccnc(Nc3ccccc3)n2)cc1 | 13 | -2 | -1
O=c1[nH]cc(-c2ccc(Br)cc2)n1Cc1ccccc1 | 0 | 77* | -5
Cc1ccc(C(C)C)c(OCc2ccc(C(=O)NN=Cc3ccc(O)cc3O)cc2)c1 | · | 7 | ·
CCOC(=O)c1c(NS(=O)(=O)c2ccccc2)n(CCCOC)c2nc3ccccc3nc12 | 4 | 47* | 3
O=C(Nc1cc(N2CCN(Cc3ccccc3)CC2)ncn1)c1ccc(-n2cccn2)nn1 | · | -7 | ·
Cc1ccc(C(=O)NCCN2C3=NC[C@H](Cc4ccc(O)cc4)N3C[C@H]2Cc2ccc(O)cc2)cc1Br | -10 | 26 | ·

Screens deposited in PubChem by several laboratories.
